Results as given in ChEMBL document CHEMBL3988442, “University of Dundee, Small-Polar-MMV Screening Library” (2021).
In all, about 48,000 compounds went through this assay and about 13,000 (27%) showed an effect of 50% or more. This is one part of the list.

What follows are compounds tested on Wolbachia pipientis (assay: Anti-Wolbachia Cell-Based Screen). Conditions: 5 µM.
Assay type: functional
Parameters: scale not given: in the data most compounds retested in dose-response had high values

SMILES	Percent Effect [%]
Cc1ncncc1-c1ccnc(N)n1	103.4
Cc1cc(S(=O)(=O)N2CCOCC2C#N)ccc1F (stereo not drawn)	-3.602
CCOC(=O)c1ccc(NC(=O)c2c(O)nc3c(c2O)CCCC3)cc1	115.5
COc1cc(CN(C)C(=O)NC2CC2)ccc1SC	1.322
CN1CCN(c2nccc(-c3cncnc3C3CCCCC3)n2)CC1	58.46
Cc1oncc1C(=O)N[C@@H]1CN(Cc2ccoc2)C[C@@H]2CCCO[C@@H]21.O=C(O)C(F)(F)F	105.5
Cc1nn(C)c2c(N3CCN(C(=O)C4CCC4)CC3)ncnc12	3.567
Cc1nnc(NC(=O)NCc2ccoc2)s1	74.81
CC(C)C(C)(C#N)NC(=O)CN1CCCN(Cc2ccccc2F)CC1 (stereo not drawn)	1.272
Cc1ncc(S(C)(=O)=O)c(N2CCCN(Cc3ccccn3)CC2)n1	10.32
Cc1nn(C)c(C)c1C1COCCN1C(=O)Cc1cccc(F)c1 (stereo not drawn)	-20.34
CC(C)C(=O)N1CCCC2(CCCN2CC2CCCC2)C1.O=C(O)C(F)(F)F (stereo not drawn)	4.18
CN(C)C(=O)CCCS(=O)(=O)Cc1cc(Cl)c2c(c1)OCO2	133.3
O=C1NC(c2ccccc2)=N[C@@]12CC[C@@H]1CN(Cc3nccs3)C[C@@H]12	-1.68
COCC(=O)NCCc1ccc(Cl)s1	-5.141
CN(C)Cc1noc2c1CN(Cc1ccc[nH]1)CC2	98.7
O=C(NC1CC1)C1CN(Cc2ccc3c(c2)OCCO3)CCN1 (stereo not drawn)	-21.08
CN(Cc1ccsc1)Cc1nc(-c2ccncc2)no1	-1.44
Cc1ncc2c(n1)CN(CCOCC(F)(F)F)CC2	-8.792
CC(C)N(CC(=O)Nc1ccc(Br)cc1Cl)Cc1cccnc1	-0.1768
O=C(COC1CCCCC1)Nc1ccn(CCc2ccncc2)n1	-1.367
COCC1CN(Cc2ccc(C)o2)Cc2nnn(CC3CC3)c21.O=C(O)C(F)(F)F (stereo not drawn)	-2.139
Cc1cc(C2CCCN2Cc2nc(-c3ccco3)no2)on1 (stereo not drawn)	9.843
CCn1nc(C)c(CNC(=O)NCC(C)(O)c2ccccc2)c1C (stereo not drawn)	3.084
Cc1cc(=O)[nH]c(-n2nc(C)c(CCC(=O)Nc3nc(C)cs3)c2C)n1	139.8
c1cnc(CC2COCCN(C3CCCCC3)C2)cn1 (stereo not drawn)	106.9

SMILES	Percent Effect [%]
CC(=O)Nc1cnc(-n2ccnc2)nc1	0.9267
CCn1cc(CN2CCCC(c3[nH]ncc3S(C)(=O)=O)C2)cn1 (stereo not drawn)	1.783
Cc1cc(NC(=O)N2CCOCC2)nn1-c1ccccc1Cl	-5.01
Cc1nc(C2CCN(S(=O)(=O)c3ccc4c(c3)CCC4)CC2)n[nH]1	-1.341
CN(C)Cc1nnc(C(=O)N(C)Cc2ccc(F)cc2)o1	-46.46
O=C(CN1CC(c2nc(C3CC3)no2)C1)NCC1CCCO1.O=C(O)C(=O)O (stereo not drawn)	11.2
O=C(N1CCC(Oc2ccncc2)C1)C1(c2ccc(F)cc2)CC1 (stereo not drawn)	-3.796
Cc1c(Cl)c(CN2CCCC2Cn2cncn2)nc2ccccc12 (stereo not drawn)	0.2475
CN(C)CC1CN(C(=O)Cc2ccccc2)Cc2nccn2C1.O=C(O)C(F)(F)F (stereo not drawn)	102.6
Cc1ccc(CN2C[C@H](NC(=O)c3nccn3C)[C@H]3OCCC[C@H]32)o1	104.4
COCC(=O)NCCC(=O)N1CCN(S(=O)(=O)c2cccc(Br)c2)CC1	2.832
O=C(NCc1cc2n(n1)CCCNC2)c1cn2cc(Cl)ccc2n1	-5.425
O=C(c1ccc(OCC2CC2)nc1)N1CCCC(n2ccnc2)C1 (stereo not drawn)	-1.875
O=C1CCCN1CCc1noc(-c2ccc3[nH]cnc3c2)n1	-10.57
Cl.Fc1cccc(CN2CCC(c3cc4ncccc4cn3)CC2)c1F	64.82
CC(C)(C)c1coc([C@@H]2COCCN2Cc2ccccc2)n1	-6.681
O=C(O)C(F)(F)F.O=C(c1cc[nH]n1)N1CCC(F)(F)C2(CCN(c3ccccn3)C2)C1 (stereo not drawn)	-20.89
Cc1ccccc1CS(=O)(=O)CC(=O)N(C)Cc1ccccc1	-7.305
CN1C(=O)C[C@@H]2[C@@H]1CCN2S(=O)(=O)Cc1ccccc1	-5.88
O=C(CNCCn1cccn1)NCC1(c2ccccc2)CCCC1	152.5
CN(C)CCNC(=O)c1ccc(OC2CCN(C(=O)CO)CC2)c(Cl)c1	12.3
CCc1cnc(NC2CCc3c(ccc(=O)n3C)C2)nc1 (stereo not drawn)	-4.602
CCc1noc(CN2CCN(C(=O)c3ccccc3F)CC2)n1	117.4
CNC(=O)C1CCCN(C(=O)c2ccccc2-n2cc(CN)cn2)C1 (stereo not drawn)	111.9
O=C(N1CCOCC1)[C@@]12CCO[C@@H]1CCN(CCN1CCCCC1)C2.O=C(O)C(F)(F)F.O=C(O)C(F)(F)F	12.15
COc1cccc(C(CO)NC(=O)NC(C)C)c1 (stereo not drawn)	-12.05

SMILES	Percent Effect [%]
COC(=O)C1CCCN1C(=O)c1ccc(Br)cc1F (stereo not drawn)	19.55
COc1ccc(-c2c[nH]c(C3CC(=O)N(CC(C)C)C3)n2)cc1 (stereo not drawn)	-5.236
CCn1nc(C)c2c1cnn2CC(=O)Nc1ccc(OC)cc1C	97.13
CCC(=O)N1CCCC(C(=O)NCc2noc(Cc3ccccc3)n2)C1 (stereo not drawn)	1.423
COc1ncccc1CN1CCC2(CCCN2S(C)(=O)=O)CC1.O=C(O)C(F)(F)F.O=C(O)C(F)(F)F	2.287
Cc1ccccc1N1CC2(CCCCN2CC2CC2)CC1=O.O=C(O)C(F)(F)F (stereo not drawn)	0.424
Cc1cc(C)n(CCN(C)c2ccc(-c3nc(C4CC4)no3)cn2)n1	-7.447
CC(C)Oc1ccc(Cl)c(C(=O)N2CCN(CCO)CC2)n1	76.59
CCN1CCO[C@@H]2CN(S(=O)(=O)c3cccs3)CC[C@@H]2C1.O=C(O)C(F)(F)F	101.9
Cc1nnc(N2C[C@@H](Oc3ccccn3)[C@H]3OCCC[C@H]32)s1.O=C(O)C(F)(F)F.O=C(O)C(F)(F)F	-5.034
CCN(Cc1nc(-c2ccco2)no1)Cc1cccc2c1OCO2	-4.038
CCCNC(=O)N1CCc2ccc(S(=O)(=O)N3CCOCC3)cc2C1	-14.34
Cc1nc(C2CCCN2Cc2nnc(C3CC3)o2)no1 (stereo not drawn)	5.301
CC1CN(C)CCN1C(=O)c1cccn1Cc1ccncc1 (stereo not drawn)	17.94
CCOCC(=O)NCC1(NC(C)c2ccccc2)CCOCC1 (stereo not drawn)	-5.882
COCC(O)CN(C)C(=O)NC1CCN(Cc2ccccn2)CC1 (stereo not drawn)	9.175
CC1CN(C)c2ccccc2CN1C(=O)c1ccncc1F (stereo not drawn)	-16.77
CC(C)(C)c1nnc(CN2CCN(C(=O)CC3CCCCC3)CC2)o1	-4.944
Cc1nc(CN2CCCC(Nc3ncnc4ccsc34)C2)no1 (stereo not drawn)	36.74
CC(C)(C)CCS(=O)(=O)NCCc1csc(N2CCCC2)n1	-17.7
O=C(O)C(F)(F)F.O=C1CO[C@@H]2CN(CC3CCOC3)C[C@H]2N1Cc1cccc(F)c1 (stereo partly drawn)	18.32
CNC(=O)C(C)(C)N1CCC[C@H]1C(=O)NC(C)(C)C	-3.15
COCCCc1nc(-c2ccc(S(=O)(=O)N3CCCC3)cc2)cs1	23.72
O=C(NC1CCC1)C1CCC2(CN(C(=O)c3ccno3)C2)O1 (stereo not drawn)	2.059
O=C(Nc1cccn(CC(F)(F)F)c1=O)c1ccncc1F	-0.2014
CCc1ccc(CNC(=O)c2ccc(N3CCOC3=O)cc2)s1	-4.456

SMILES	Percent Effect [%]
COCc1noc(C2(c3ccc(F)cc3)CCOCC2)n1	-32.93
Cc1cccc(C(=O)N2CCC(Cc3cnc4[nH]ccc4c3)CC2)n1	-6.998
Cc1cc(CN(C)CC2(O)CCCN(CCC3CCCCC3)C2=O)no1 (stereo not drawn)	-6.768
CC(C)Oc1cccc(-c2nc3c([nH]2)CCCNC3=O)c1	99.49
CC(C)NC(=O)CS(=O)(=O)c1cc2c(cc1Cl)OCCO2	-3.378
Cl.O=C(c1cccc(F)c1)N1CCCC1c1ncc2c(n1)CCNC2 (stereo not drawn)	105.4
CCOc1ncccc1NC(=O)NC1CCN(C(=O)C2CC2)CC1	105.1
COc1ccc(CN2CCOC[C@H](OCc3ccccc3)C2)cc1	-4.744
CN1C[C@@H](F)[C@@H](OCc2nc3ccc(C#N)cc3[nH]2)C1	11.19
CNc1cc(C)nc(N2C[C@H](NC(=O)C3CCOCC3)[C@@H](C3CC3)C2)n1	-20.28
Cc1nnc2n1CCN(Cc1csc(-c3ccsc3)n1)C2	121.4
O=C(NC[C@H]1Cn2c(-c3ccccc3)cnc2CO1)C1CCOCC1	-9.795
CCNC(=O)N1CCN(Cc2nc3ccccc3[nH]2)[C@@H]2CS(=O)(=O)C[C@@H]21	3.535
N#Cc1ccccc1C(=O)N1C[C@H]2CC[C@@H]1CN(c1ncccn1)C2	-29.72
CC(C)NC(=O)NC[C@H]1OC[C@@H](NCc2ccccc2F)[C@@H]1O	-8.31
COc1cc(OC)cc(N2CCC(NCc3occc3C)C2=O)c1 (stereo not drawn)	-29.36
CCCS(=O)(=O)C(C)C(=O)Nc1ccc2oc(C3CC3)nc2c1 (stereo not drawn)	3.211
O=C(CN(Cc1cccc(F)c1)CC1CCCO1)N1CCCC1 (stereo not drawn)	12.97
CCC(CO)N(Cc1ccco1)C(=O)c1cccc(C)c1O (stereo not drawn)	-5.185
COc1ccccc1OCCN1CCCC(c2cc(C(N)=O)[nH]n2)C1 (stereo not drawn)	-3.836
CCc1ccc2c(c1)C(CCNC(=O)c1sccc1C)C(=O)N2 (stereo not drawn)	-0.3397
COc1cc2c(cc1CNC(=O)C(C)n1ccnc1C(C)C)CCC2 (stereo not drawn)	-11.78
COCCCN1CC2(CCN(C(=O)c3ncc(F)cc3F)CC2)CC1=O	74.04
CN(CCCc1cnn(C)c1)C(=O)C1CCCN(C2CCCC2)C1 (stereo not drawn)	-4.141
Cc1noc(C(C)N2CCN(CCn3ccccc3=O)CC2)n1 (stereo not drawn)	1.866
